Data from PubChem BioAssay (NCATS).
Inconclusive results are not listed. A number with no mark means an inactive call. Active and inactive are the calls of the source. Unless noted, calls come from the whole dose curve.

Test system: not listed separately
Experiment: qHTS for Inhibitors of the Functional Ribonucleoprotein Complex (vRNP) of Lymphocytic Choriomeningitis Arenaviruses (LCMV): Viability assay - alamar blue signal for LCMV Primary Screen (AID 1347085; calls by dose curve; tested in HEK293 reporter line; note: nearly all actives have a fitted effect of over 80% in size)
Details: alamar blue viability counter-screen, LCMV vRNP screen cells; series mostly up to 57.5 µM; activity change, negative = lower viability: at the top concentration
% is set by controls: 0 for no effect and ±100 for the full control effect.

SMILES | Potency | activity change, negative = lower viability
CC(C)C[C@@H](N)C(=O)O | inactive | –
OCc1ccccc1O | – | -3.3%
CN1Cc2c(N)cccc2C(c2ccccc2)C1 (stereo not drawn) | inactive | –
Cc1ccc(/C(=C\CN2CCCC2)c2ccccn2)cc1 | inactive | –
COc1ccccc1N1CCN(CC(O)COc2cccc3ccccc23)CC1 (stereo not drawn) | inactive | –
Clc1ccc(CO/N=C(\Cn2ccnc2)c2ccc(Cl)cc2Cl)c(Cl)c1 | – | 22.9%
CC(C)(C)C(=O)OCOC(=O)C1N2C(=O)CC2S(=O)(=O)C1(C)C (stereo not drawn) | – | 1%
C[C@@H]1CC[C@@]2(OC1)O[C@H]1C[C@H]3[C@@H]4CC[C@H]5C[C@@H](O)CC[C@]5(C)[C@H]4CC(=O)[C@]3(C)[C@H]1[C@@H]2C | – | -0.186% [at 5.82 µM]
Cc1ccc(=O)n(-c2ccccc2)c1 | inactive | –
CCN(CC)CCOc1ccc(/C(=C(\Cl)c2ccccc2)c2ccccc2)cc1 | – | -14.8%
Cc1cc(C)c(/C=C2\C(=O)Nc3ccccc32)[nH]1 | inactive | –
O=C(O)c1cccnc1Nc1cccc(C(F)(F)F)c1 | inactive | –
C[C@@]12CCC[C@H]1[C@@H]1CC[C@H]3C[C@@H](O)CC[C@]3(C)[C@H]1CC2 | – | 20.7%
CO[C@@H]1[C@@H](O[C@@H]2O[C@H](C)[C@@H](O[C@H]3C[C@@](C)(O)[C@@H](O)[C@H](C)O3)[C@H](N(C)C)[C@H]2O)[C@@H](CC=O)C[C@@H](C)[C@@H](O[C@@H]2CC[C@H](N(C)C)[C@@H](C)O2)/C=C/C=C/C[C@@H](C)OC(=O)C[C@H]1OC(C)=O | – | 31.3%
C[C@@H](CN(C)C)CN1c2ccccc2Sc2ccccc21 | – | -10.8%
c1ccc(CNCCNCc2ccccc2)cc1 | – | 0.0106%
CCOC(=O)n1ccn(C)c1=S | – | 2.81%
CN1CCCCC1CCN1c2ccccc2Sc2ccc(S(C)=O)cc21 (stereo not drawn) | – | -1.1%
C=C1c2cccc(O)c2C(O)=C2C(=O)[C@]3(O)C(O)=C(C(N)=O)C(=O)[C@@H](N(C)C)[C@@H]3[C@@H](O)[C@H]12 | – | -0.224%
O=C(O)[C@H](O)[C@@H](O)[C@H](O[C@@H]1O[C@H](CO)[C@H](O)[C@H](O)[C@H]1O)[C@H](O)CO | – | 1.91%

SMILES | Potency | activity change, negative = lower viability
CNc1c2c(nn1C)CCCC2 | – | -4.5%
NS(=O)(=O)c1cc2c(cc1Cl)NCNS2(=O)=O | inactive | –
Nc1ccc(N=Nc2ccccc2)c(N)n1 | – | -2.62%
Cc1c(F)cc2c(=O)c(C(=O)O)cn3c2c1CCC3C (stereo not drawn) | – | 21.7%
CCOc1ccc(C(=O)OCCN(CC)CC)cc1 | – | 11.1%
NC(=O)C1(N2CCCCC2)CCN(CCCC(=O)c2ccc(F)cc2)CC1 | – | -1.04%
CCCCC(=O)O[C@]1(C(=O)CO)CC[C@H]2[C@@H]3CCC4=CC(=O)CC[C@]4(C)[C@H]3[C@@H](O)C[C@@]21C | – | -19%
C[C@]12C=CC(=O)C=C1CC[C@H]1[C@@H]3C[C@@H](O)[C@](O)(C(=O)CO)[C@@]3(C)C[C@H](O)[C@@]12F | inactive | –
COC(=O)C1=C(C)NC(COC(N)=O)=C(C(=O)OC(C)C)C1c1cccc(Cl)c1Cl (stereo not drawn) | – | -0.034%
CCN(CC)CC(=O)Nc1c(C)cccc1C(=O)OC | – | 0.945%
Clc1ccc(C(Cn2ccnc2)OCc2ccc(Sc3ccccc3)cc2)c(Cl)c1 (stereo not drawn) | inactive | –
CCN(CC)CCOc1ccc(Cc2ccccc2)cc1 | – | -12.2%
c1ccc(CN(CC2=NCCN2)c2ccccc2)cc1 | – | 0.569%
NC1=NCC2c3ccccc3Cc3ccccc3N12 (stereo not drawn) | inactive | –
Cc1c(C)c2c(c(C)c1OC(=O)CCC(=O)OCCO)CC[C@@](C)(CCC[C@H](C)CCC[C@H](C)CCCC(C)C)O2 | – | -177%
C[C@H]1[C@H]2CC[C@H]3[C@@H]4CC=C5C[C@@H](N(C)C)CC[C@]5(C)[C@H]4CC[C@]23CN1C | – | -9.24%
CCCC(=O)O[C@]1(C(=O)CC)CC[C@H]2[C@@H]3CCC4=CC(=O)CC[C@]4(C)[C@H]3[C@@H](O)C[C@@]21C | – | 3.38%
O=C1C(c2[nH]c3ccccc3c2O)=Nc2ccccc21 | – | 13.4%
NC(=O)C(=O)N/N=C/c1ccc([N+](=O)[O-])o1 | – | -19.5%

Molecular target: Nucleoprotein (Lymphocytic choriomeningitis virus (strain Armstrong)) (UniProt P09992)
Experiment: qHTS for Inhibitors of the Functional Ribonucleoprotein Complex (vRNP) of Lymphocytic Choriomeningitis Arenaviruses (LCMV): LCMV Primary Screen - GLuc reporter signal (AID 1347086); note: nearly all actives have a fitted effect of over 70% in size
Details: LCMV minigenome vRNP cell assay, Gaussia luciferase reporter; series mostly up to 57.5 µM; activity change, negative = inhibition: at the top concentration

Chain of Nucleoprotein (Lymphocytic choriomeningitis virus (strain Armstrong)) (P09992 whole entry, looked up): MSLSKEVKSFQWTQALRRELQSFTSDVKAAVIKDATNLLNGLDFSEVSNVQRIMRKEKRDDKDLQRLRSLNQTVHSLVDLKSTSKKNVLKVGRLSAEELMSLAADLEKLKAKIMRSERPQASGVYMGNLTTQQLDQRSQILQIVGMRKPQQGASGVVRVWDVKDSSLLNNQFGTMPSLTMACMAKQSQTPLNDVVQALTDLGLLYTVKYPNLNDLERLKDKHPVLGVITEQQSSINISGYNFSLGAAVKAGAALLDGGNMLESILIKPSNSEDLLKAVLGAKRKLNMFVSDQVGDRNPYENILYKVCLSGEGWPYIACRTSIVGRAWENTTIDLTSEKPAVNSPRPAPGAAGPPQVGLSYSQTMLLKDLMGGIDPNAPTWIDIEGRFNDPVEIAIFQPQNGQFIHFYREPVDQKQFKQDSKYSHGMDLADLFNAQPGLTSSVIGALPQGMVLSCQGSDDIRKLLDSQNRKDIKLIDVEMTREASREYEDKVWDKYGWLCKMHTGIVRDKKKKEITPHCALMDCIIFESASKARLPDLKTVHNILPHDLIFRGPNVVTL

SMILES | Potency | activity change, negative = inhibition
CC(C)C[C@@H](N)C(=O)O | inactive | –
OCc1ccccc1O | – | -12.5%
CN1Cc2c(N)cccc2C(c2ccccc2)C1 (stereo not drawn) | inactive | –
Cc1ccc(/C(=C\CN2CCCC2)c2ccccn2)cc1 | inactive | –
COc1ccccc1N1CCN(CC(O)COc2cccc3ccccc23)CC1 (stereo not drawn) | inactive | –
Clc1ccc(CO/N=C(\Cn2ccnc2)c2ccc(Cl)cc2Cl)c(Cl)c1 | – | -34.6%
CC(C)(C)C(=O)OCOC(=O)C1N2C(=O)CC2S(=O)(=O)C1(C)C (stereo not drawn) | – | 13.5%
C[C@@H]1CC[C@@]2(OC1)O[C@H]1C[C@H]3[C@@H]4CC[C@H]5C[C@@H](O)CC[C@]5(C)[C@H]4CC(=O)[C@]3(C)[C@H]1[C@@H]2C | – | 19.7% [at 5.82 µM]
Cc1ccc(=O)n(-c2ccccc2)c1 | inactive | –
CCN(CC)CCOc1ccc(/C(=C(\Cl)c2ccccc2)c2ccccc2)cc1 | – | -33%
Cc1cc(C)c(/C=C2\C(=O)Nc3ccccc32)[nH]1 | inactive | –
O=C(O)c1cccnc1Nc1cccc(C(F)(F)F)c1 | inactive | –
C[C@@]12CCC[C@H]1[C@@H]1CC[C@H]3C[C@@H](O)CC[C@]3(C)[C@H]1CC2 | – | 34%
CO[C@@H]1[C@@H](O[C@@H]2O[C@H](C)[C@@H](O[C@H]3C[C@@](C)(O)[C@@H](O)[C@H](C)O3)[C@H](N(C)C)[C@H]2O)[C@@H](CC=O)C[C@@H](C)[C@@H](O[C@@H]2CC[C@H](N(C)C)[C@@H](C)O2)/C=C/C=C/C[C@@H](C)OC(=O)C[C@H]1OC(C)=O | – | -37.3%
C[C@@H](CN(C)C)CN1c2ccccc2Sc2ccccc21 | – | -22.4%
c1ccc(CNCCNCc2ccccc2)cc1 | – | -9.06%
CCOC(=O)n1ccn(C)c1=S | – | -6.81%
CN1CCCCC1CCN1c2ccccc2Sc2ccc(S(C)=O)cc21 (stereo not drawn) | – | 1.58%
C=C1c2cccc(O)c2C(O)=C2C(=O)[C@]3(O)C(O)=C(C(N)=O)C(=O)[C@@H](N(C)C)[C@@H]3[C@@H](O)[C@H]12 | – | 1.44%
O=C(O)[C@H](O)[C@@H](O)[C@H](O[C@@H]1O[C@H](CO)[C@H](O)[C@H](O)[C@H]1O)[C@H](O)CO | – | 19.2%

SMILES | Potency | activity change, negative = inhibition
CNc1c2c(nn1C)CCCC2 | – | -8.79%
NS(=O)(=O)c1cc2c(cc1Cl)NCNS2(=O)=O | inactive | –
Nc1ccc(N=Nc2ccccc2)c(N)n1 | – | 11.3%
Cc1c(F)cc2c(=O)c(C(=O)O)cn3c2c1CCC3C (stereo not drawn) | – | 7.93%
CCOc1ccc(C(=O)OCCN(CC)CC)cc1 | – | 22.8%
NC(=O)C1(N2CCCCC2)CCN(CCCC(=O)c2ccc(F)cc2)CC1 | – | -0.0169%
CCCCC(=O)O[C@]1(C(=O)CO)CC[C@H]2[C@@H]3CCC4=CC(=O)CC[C@]4(C)[C@H]3[C@@H](O)C[C@@]21C | – | 29.1%
C[C@]12C=CC(=O)C=C1CC[C@H]1[C@@H]3C[C@@H](O)[C@](O)(C(=O)CO)[C@@]3(C)C[C@H](O)[C@@]12F | inactive | –
COC(=O)C1=C(C)NC(COC(N)=O)=C(C(=O)OC(C)C)C1c1cccc(Cl)c1Cl (stereo not drawn) | – | -25.6%
CCN(CC)CC(=O)Nc1c(C)cccc1C(=O)OC | – | -6.45%
Clc1ccc(C(Cn2ccnc2)OCc2ccc(Sc3ccccc3)cc2)c(Cl)c1 (stereo not drawn) | inactive | –
CCN(CC)CCOc1ccc(Cc2ccccc2)cc1 | – | -35.9%
c1ccc(CN(CC2=NCCN2)c2ccccc2)cc1 | – | 16.8%
NC1=NCC2c3ccccc3Cc3ccccc3N12 (stereo not drawn) | inactive | –
Cc1c(C)c2c(c(C)c1OC(=O)CCC(=O)OCCO)CC[C@@](C)(CCC[C@H](C)CCC[C@H](C)CCCC(C)C)O2 | – | -98.8%
C[C@H]1[C@H]2CC[C@H]3[C@@H]4CC=C5C[C@@H](N(C)C)CC[C@]5(C)[C@H]4CC[C@]23CN1C | – | 22%
CCCC(=O)O[C@]1(C(=O)CC)CC[C@H]2[C@@H]3CCC4=CC(=O)CC[C@]4(C)[C@H]3[C@@H](O)C[C@@]21C | – | 1.79%
O=C1C(c2[nH]c3ccccc3c2O)=Nc2ccccc21 | – | 6.76%
NC(=O)C(=O)N/N=C/c1ccc([N+](=O)[O-])o1 | – | -10.8%
